Most compounds without a hit are left out; they make up all but 3.5% or so of the library.
TEAD-YAP inh = TEAD-YAP interaction inhibition, primary screen, TEAD-YAP interaction inhibitor project, luminescence, HEK-TIYL cells; 640,000 compounds, 1.4% hits; TEAD-Gal4/YAP UAS-luciferase luminescence; inhibition, % at 9.12 µM; in the data active means inhibition above about 32%
FBW7 activator = FBW7 E3 ligase activators, primary screen, biochemical, AlphaScreen, human. F-box/WD repeat-containing protein 7 (Homo sapiens), Q969H0. AlphaScreen FBW7–phospho-cyclin E peptide binding, activator screen. normalized activity (activation), % at 26.1 µM. 650,000 compounds, 0.13% hits; in the data active means normalized activity above about 1.9%;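 further: purified mutant Fbw7 with reduced substrate affinity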
GPR151 activ = activators of human GPR151, primary screen, cell-based, PathHunter beta-arrestin, luminescence. PathHunter beta-arrestin GPR151 cells. activation, % at 11.2 µM. 650,000 compounds, 1% hits; in the data active means activation above about 4.9%
Target sequence (Q8TDV0 whole entry, looked up): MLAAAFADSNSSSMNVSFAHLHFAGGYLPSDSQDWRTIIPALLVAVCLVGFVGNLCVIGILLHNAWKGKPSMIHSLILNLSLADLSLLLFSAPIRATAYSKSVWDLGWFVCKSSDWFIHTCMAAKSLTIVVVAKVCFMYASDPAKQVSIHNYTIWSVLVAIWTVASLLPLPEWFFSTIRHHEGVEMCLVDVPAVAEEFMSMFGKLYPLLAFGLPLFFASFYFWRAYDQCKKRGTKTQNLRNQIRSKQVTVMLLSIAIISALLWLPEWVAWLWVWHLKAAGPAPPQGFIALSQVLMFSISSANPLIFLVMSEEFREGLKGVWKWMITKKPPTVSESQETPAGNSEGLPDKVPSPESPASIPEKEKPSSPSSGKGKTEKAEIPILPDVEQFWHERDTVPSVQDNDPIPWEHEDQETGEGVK
MITF inh = MITF inhibitors, primary screen, biochemical, AlphaScreen, human | Microphthalmia-associated transcription factor (Homo sapiens), O75030 | AlphaScreen MITF homodimerization, bead proximity signal | inhibition, % at 2.6 µM | 650,000 compounds, 0.91% hits | AID 1259374, 2018; in the data active means inhibition above about 50%
Of the large screens only hits and unclear results are named; the others gave an inactive call.

CN=c1scc(-c2cccs2)n1/N=C/c1ccc[nH]1	TEAD-YAP inh 87
O=C1NC(c2cccc(Br)c2)Nc2ccccc21 (stereo not drawn)	TEAD-YAP inh 49.1
CC1=CC2=NC(=O)/C(=C\c3ccc(-c4ccccc4Cl)o3)C(=N)N2O1	none
CC(C)(C)c1ccc(-c2nc3scc(-c4ccccc4)c3c(=O)o2)cc1	none
O=C(O)c1ccc([C@@H]2Nc3c(F)cccc3[C@@H]3C=CC[C@@H]32)cc1	MITF inh 70
COc1ccc(/C=C/C(=O)Nc2ccc(S(=O)(=O)N(C)Cc3ccccc3)cc2)cc1	TEAD-YAP inh 43
COc1ccc(CCNC(=O)CSc2nc3ccccc3c(=O)n2CCc2ccc(OC)c(OC)c2)cc1OC	none
C=CCOC(=O)c1[nH]c2c(c1C)C(=O)CC(c1ccc(OC)cc1)C2 (stereo not drawn)	none
CN1CCN(c2ccccc2NC(=O)c2ccco2)CC1	none
COc1ccc(-c2nc3ccccc3c(=O)n2NCc2cccc(Oc3ccccc3)c2)cc1	TEAD-YAP inh 78
CC(C)N(CCNc1nc(-c2ccc(N3CCN(C)CC3)cc2)nc2c1ncn2C(C)C)C(C)C	TEAD-YAP inh 39
Cc1cc(O)c(C=O)c2c1C(=O)Oc1c(COC(=O)/C=C/C(=O)O)c(O)c(C(=O)O)c(C)c1O2	MITF inh 76
N#Cc1ccc(C(=O)Nc2cc(-c3nc4ncccc4o3)ccc2Cl)c(F)c1	none
CCCc1cc2nnc(SCC(=O)N3CCCCCC3)n2c(N)n1	none
CC(C)Sc1ccc(C(=O)Nc2nccs2)cc1	TEAD-YAP inh 55
COc1ccccc1C(=O)Nc1nc2ccc3sc(C)nc3c2s1	TEAD-YAP inh 52.4
c1ccc(CCNc2ccc3ncc(-c4ccc5c(c4)OCO5)n3n2)nc1	TEAD-YAP inh 48.0
COc1cccc2cc(C(=O)Oc3ccc(Cl)cc3)c(=O)oc12	none
COc1ccccc1N1CCN(c2ncc(C(=O)Nc3cc(OC)c(OC)c(OC)c3)c3ccccc23)CC1	TEAD-YAP inh 56
CCOc1ccc(C(=O)N2CCN(c3cc(-n4ccnc4)ncn3)CC2)cc1	none
CC(=O)NC(Cc1cccn1C)C(=O)NC1CCN(c2ncccc2[N+](=O)[O-])CC1 (stereo not drawn)	none
O=C(c1ccco1)N1CCN(c2ncc(-c3ccccc3CO)n3ccnc23)CC1	FBW7 activator 6.7
Cc1ccc(-c2nc(CS(=O)(=O)CC(=O)NCCC3=CCCCC3)c(C)o2)cc1	none
CCc1ccc(-c2cc(C(=O)Nn3cnnc3)c3ccccc3n2)cc1	TEAD-YAP inh 81.9
CCCCNC(=S)NNC(=O)C12CC3CC(CC(C3)C1)C2	none
O=C1C(C=Nc2cccc(C(F)(F)F)c2)=C(O)c2ccccc21	TEAD-YAP inh 70
Cc1ccc(N(CC(=O)NCc2ccccc2)S(=O)(=O)c2ccccc2)cc1	none
CC(=O)Nc1ccc(CN2CCCC(N(C)CCc3ccccc3)C2)cc1 (stereo not drawn)	none
O=C(NNC(=O)c1cc2cc(Br)ccc2oc1=O)c1ccc(O)cc1O	TEAD-YAP inh 34
Cc1cc(C(=O)NN=C2C3CC4CC(C3)CC2C4)c2ccccc2n1	TEAD-YAP inh 47.3
O=C(c1ccccc1)N1CCN(C(=O)c2ccncc2)CC1	none
O=C(COC(=O)c1cnccn1)c1ccc(Oc2ccc(Cl)cc2[N+](=O)[O-])cc1	none
Nc1ncnc(N/N=C/c2ccc3ncccc3c2)c1[N+](=O)[O-]	TEAD-YAP inh 86
Nc1c(C(=O)Nc2cccc3ccccc23)sc2nc3c(cc12)C(=O)CCC3	TEAD-YAP inh 61
O=C1C(=Cc2ccccc2I)C(=O)c2ccccc21	none
COc1ccc(N(CC(=O)Nc2cccc([N+](=O)[O-])c2C)S(C)(=O)=O)cc1Cl	none
O=C1OC(c2cccc(Cl)c2)=N/C1=C\c1ccccc1	TEAD-YAP inh 73.2
COc1cc(/C(C)=N/NC(=O)c2n[nH]c3c2CCC3)ccc1O	TEAD-YAP inh 35
Cc1nc2nc(SCC(=O)Nc3cccc(Cl)c3C)nn2c(C)c1Cc1ccccc1Cl	none
Cc1c(C(=O)Nc2ccccc2F)sc2ncn(Cc3cccc(F)c3)c(=O)c12	none
O=C(c1ccc(S(=O)(=O)c2ccc(F)cc2)c([N+](=O)[O-])c1)N1CCC2(CC1)OCCO2	none
Cc1ccc(/C=N/NC(=O)c2ccncc2)c(O)c1	MITF inh 57
COc1ccc(C(=O)Nc2ccc(-c3nc4ccccc4o3)c(O)c2)cc1	none
N#Cc1c(NC(=O)CCc2ccccc2)sc2c1CCCC2	TEAD-YAP inh 47
CCc1cccc(NC(=O)N[C@H]2C[C@H]3C(=O)N[C@@H]([C@@H](C)CC)C(=O)N3C2)c1	none
Cc1ccc(NS(=O)(=O)c2cc(C(=O)Nc3ccccc3)ccc2Br)cc1	TEAD-YAP inh 38.7
CCOC(=O)c1c(NC(=S)NC(=O)c2cccs2)sc(C)c1C	none
O=C1NC(=O)C(CCc2ccccc2)(C2CCN(Cc3ccc4c(c3)OCO4)CC2)N1 (stereo not drawn)	none

Bioassay records (PubChem BioAssay)
